# Test results from PubChem BioAssay (NCATS).
# A number with no mark means an inactive call. Results filed as inconclusive are left out. A call without a number means that no potency is given here. The source made the active and inactive calls. Unless noted, calls follow the shape of the dose curve; as a rule, active = well fitted curve in the direction sought with a large enough effect; inconclusive = small, poorly fitted or top-dose-only effect, or another doubt; inactive = no such curve, though single readings can be large; an effect the other way counts as inactive or inconclusive.
# Tests used:
# [1] = target: Lysosomal acid glucosylceramidase (Homo sapiens) (UniProt P04062); test: Glucocerebrosidase-p2 (AID 348; in the data active = potency below about 10 µM; also: potency is read from the fitted curve at half-maximal effect); details: purified GBA, blue fluorogenic substrate, 40 min
# How it was run: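 Normal human glucocerebrosidase (0.2 nM) with blue fluorogenic substrate (80 uM final) in citrate/phosphate pH 5.9 with 10mM sodium taurocholate, 0.01% tween-20; 40 min RT, NaOH/glycine stop; fluorescence Ex 365/Em 440; AC50 from a titration from 0.6 nM upwards.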
# [2] = AP1 Signaling Pathway (AID 357; active = well fitted curve in either direction with a large enough effect, not every such curve was filed as active;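 also: ME-180 reporter cells stimulated with EGF at its EC50 level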); details: ME-180 AP-1-bla reporter, EGF-induced, beta-lactamase ratio, 5 h; at 7.69 µM (top of the series) unless noted
# How it was run: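 Beta-lactamase reporter under AP-1 response element, ME-180 background. Stimulus: EC50 EGF. Compound exposure 5 h, 37 °C. Detection: CCF4, 2.5 h RT, 460/530 nm. Values: AC50 from titration.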
# [3] = target: Cytochrome P450 1A2 (Homo sapiens) (UniProt P05177); test: p450-cyp1a2 (AID 410; calls by dose curve; also: potency is read from the fitted curve at half-maximal effect); details: recombinant CYP1A2, luciferin-ME demethylation, luminescence; series mostly up to 57 µM
# How it was run: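 Luminescent demethylation readout: Luciferin-ME (100uM, equal to Km) turned over by 20nM CYP1A2 for 60 min at room temperature after NADPH regeneration addition, following 10 min compound preincubation. Normalization used 57 uM furafylline as full inhibition.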
# [4] = Stat Signaling Pathway (AID 446; active = well fitted curve in either direction with a large enough effect, not every such curve was filed as active;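 also: ME-180 cervical cancer cells given 40 pM IL-6 alongside compound; SIE-controlled beta-lactamase reporter measured as 460/530 nm FRET emission ratio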); details: ME-180 (cervical carcinoma) SIE beta-lactamase reporter, IL-6 stimulated, 5 h; at 7.69 µM (top of the series) unless noted
# How it was run: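 Compound effects on IL-6-induced STAT reporter activity were measured in ME-180 cells. After overnight culture, cells were co-treated with 40 pM IL-6 for 5 hrs before beta-lactamase substrate loading at room temperature.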
# [5] = target: Glucocorticoid receptor (Homo sapiens) (UniProt P04150); test: GR-GFP Redistribution (AID 450;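 active = compounds whose dose series gives a full or clear partial fitted curve of increased nuclear translocation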; also: potency is read from the fitted curve at half-maximal effect); details: U2OS GR-GFP nuclear translocation, laser cytometry, 2 h
# [6] = target: Glucocorticoid receptor (Homo sapiens) (UniProt P04150); test: GR-EFC Redistribution (AID 451; calls by dose curve; also: potency is read from the fitted curve at half-maximal effect); details: CHO-K1 GR-EFC translocation, beta-gal luminescence, 2 h
# How it was run: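 Translocation of GR-ED fusion to nuclear EA restores b-gal, read by luminescence after 1 h room-temperature detection. Engineered CHO-K1 biosensor cells, 1,000/well, exposed 2 h at 37 C to titrations up to 46 uM final.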
# [7] = target: Mitogen-activated protein kinase 10 (Mus musculus) (UniProt Q61831); test: JNK3 AlphaScreen Assay (AID 530; active = well fitted curve in either direction with a large enough effect, not every such curve was filed as active;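 also: kinase came from lysate of stimulated human HepG2 cells; signal reports phosphorylation of biotinylated GST-cJun 1-79 at Ser73 with 10 µM ATP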); details: JNK3 lysate, c-Jun phosphorylation; series mostly up to 57.1 µM
# How it was run: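 qHTS titrations with 15 min compound pre-incubation before adding ATP (10 uM final). Read-out: AlphaScreen of Ser73-phosphorylated biotin-GST-cJun using HepG2 lysate JNK3 activated by IL-1β and TNFα.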
# [8] = target: Cytochrome P450 3A4 (Homo sapiens) (UniProt P08684); test: qHTS Assay for Inhibitors and Substrates of Cytochrome P450 3A4 (AID 884); details: recombinant CYP3A4, Luciferin-PPXE luminescence; series mostly up to 57.1 µM; also: potency is read from the fitted curve at half-maximal effect; nearly all actives have a fitted effect of over 50% in size
# How it was run: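 Luminescent readout of luciferin produced by CYP3A4 (20 nM) dealkylation of Luciferin-PPXE, 25 uM (its KM). NADPH-driven reaction ran 60 min at RT after 10 min compound preincubation; data scaled to 57 uM ketoconazole as 100% inhibition.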
# [9] = target: Cytochrome P450 3A4 (Homo sapiens) (UniProt P08684); test: qHTS Assay for Activators of Cytochrome P450 3A4 (AID 885); details: recombinant CYP3A4, Luciferin-PPXE luminescence, 60 min; series mostly up to 57.1 µM; also: nearly all actives have a fitted effect of over 65% in size
# How it was run: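 CYP3A4 activity: Luciferin-PPXE O-dealkylation, 25uM substrate, 200mM KPO4, RT throughout. Read-out is luciferase luminescence; higher values reflect activation.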
# [10] = target: Dual specificity protein kinase CLK4 (Homo sapiens) (UniProt Q9HAZ1); test: qHTS Assay for Inhibitors of CDC-like Kinase 4 (Kinase-Glo Assay) (AID 1770); details: recombinant Clk4, Kinase-Glo ATP depletion luminescence; series mostly up to 66.7 µM; also: nearly all actives have a fitted effect of over 65% in size
# How it was run: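 Luminescent ATP-depletion read-out (Kinase-Glo) after 4.5 h room-temperature reaction of Clk4 (25 nM final) with RS peptide (100 uM) and ATP (1 uM), pH 7.5 Tris buffer with MgCl2 and DTT.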
# [11] = target: Dual specificity protein kinase CLK4 (Homo sapiens) (UniProt Q9HAZ1); test: qHTS Assay for Inhibitors of CDC-like Kinase 4 (ADP-Glo Assay) (AID 1771); details: recombinant CLK4, ADP-Glo luminescence; series mostly up to 80 µM; also: nearly all actives have a fitted effect of over 70% in size
# How it was run: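 ADP production was read by ADP-Glo luminescence after residual ATP depletion, following 1 h room-temperature reaction of 25 nM Clk4, 1 uM ATP and 100 uM RS peptide with MgCl2, EGTA, DTT and Triton X-100.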
# [12] = target: Dual specificity protein kinase CLK4 (Homo sapiens) (UniProt Q9HAZ1); test: qHTS Assay for Inhibitors of CDC-like Kinase 4 (ADP-FP Assay) (AID 1795); details: Transcreener ADP fluorescence polarization; series mostly up to 50 µM;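 also: recombinant human CLK4 phosphorylating RS repeat peptide at 1 µM ATP; nearly all actives have a fitted effect of over 60% in size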
# How it was run: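 Kinase activity was measured as ADP production using Transcreener orange tracer (4 nM) and ADP antibody (1 ug/mL) fluorescence polarization, with ADP calculated from a calibration curve. The 1 h reaction contained 6.25 nM Clk4, 1 uM ATP and 100 uM RS peptide at pH 7.5 with Mg2+.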
# [13] = target: Ubiquitin carboxyl-terminal hydrolase 1 (Homo sapiens) (UniProt O94782); test: Inhibitors of USP1/UAF1: Pilot qHTS (AID 504865); details: purified USP1/UAF1, Ub-rhodamine cleavage fluorescence; series mostly up to 54.9 µM;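 also: rhodamine fluorescence freed from ubiquitin-rhodamine substrate followed over time; top concentration of the series differs between compounds; nearly all actives have a fitted effect of over 35% in size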
# How it was run: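 Deubiquitinase activity followed as kinetic rhodamine fluorescence release from 150 nM Ub-Rho. 1 nM USP1/UAF1 with compound, after 15 min room-temperature preincubation, in HEPES pH 7.8 buffer containing TCEP, EDTA, BSA and Tween-20.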
# [14] = Primary qHTS for small molecule stabilizers of the endoplasmic reticulum resident proteome: Secreted ER Calcium Modulated Protein (SERCaMP) assay (AID 1508630); details: SH-SY5Y GLuc-SERCaMP (Gaussia luciferase released on ER calcium loss) secretion, thapsigargin, luminescence; series mostly up to 38.4 µM
# How it was run: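 The SH-SY5Y reporter protocol was run at 3 concentrations up to 38.3 uM (primary) or 11 concentrations (follow-up): 16 h compound, 100 nM thapsigargin for 4 h, then extracellular luciferase luminescence.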
# [15] = NFAT Signaling Pathway (AID 444; active = well fitted curve in either direction with a large enough effect, not every such curve was filed as active;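 also: carbachol stimulus at about its EC50 of 1 µM final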); details: Jurkat NFAT-bla M1, carbachol, beta-lactamase ratio, 5 h; at 7.69 µM (top of the series) unless noted
# How it was run: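 Read-out: CCF4 FRET ratio (460 nm/530 nm) after 1 h RT dye loading, used for %activity and AC50 from titration series. Cells: Jurkat NFAT-β-lactamase/M1 line, treated with compound plus 1 uM carbachol for 5 h, 37 °C.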
# [16] = target: 3',5'-cyclic-AMP phosphodiesterase 4B (Homo sapiens) (UniProt Q07343); test: qHTS Assay for Inhibitors of PDE-IV (AID 607; active = well fitted activation curve with a large enough effect in the main read-out, with a control signal flat, not every such curve was filed as active); details: HEK293 ACTOne CNG channel cells, membrane potential fluorescence; series mostly up to 22.9 µM
# How it was run: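 ACTOne HEK293 cells carry a modified cAMP-gated CNG channel and express endogenous PDE4; plated 1000 cells/well, compounds up to 22.9 uM final. Membrane-potential dye fluorescence (ex 535/em 590) was read; parental cells received 10 uM forskolin + 100 uM RO 20-1724.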
# [17] = target: Cytochrome P450 2C9 (Homo sapiens) (UniProt P11712); test: qHTS Assay for Inhibitors and Substrates of Cytochrome P450 2C9 (AID 883); details: recombinant CYP2C9, luciferin-H luminescence, 60 min; series mostly up to 57.1 µM; also: potency is read from the fitted curve at half-maximal effect; nearly all actives have a fitted effect of over 60% in size
# How it was run: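 Inhibition of CYP2C9 is scored as loss of luminescence, with 57uM sulphaphenazole defining 100% inhibition. Substrate Luciferin-H is used at 100uM, equal to its KM; enzyme at 10nM in 25mM KPO4, 60 min at 37C with NADPH regeneration.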
# Dual specificity protein kinase CLK4 (Homo sapiens), sequence (Q9HAZ1 whole entry, looked up): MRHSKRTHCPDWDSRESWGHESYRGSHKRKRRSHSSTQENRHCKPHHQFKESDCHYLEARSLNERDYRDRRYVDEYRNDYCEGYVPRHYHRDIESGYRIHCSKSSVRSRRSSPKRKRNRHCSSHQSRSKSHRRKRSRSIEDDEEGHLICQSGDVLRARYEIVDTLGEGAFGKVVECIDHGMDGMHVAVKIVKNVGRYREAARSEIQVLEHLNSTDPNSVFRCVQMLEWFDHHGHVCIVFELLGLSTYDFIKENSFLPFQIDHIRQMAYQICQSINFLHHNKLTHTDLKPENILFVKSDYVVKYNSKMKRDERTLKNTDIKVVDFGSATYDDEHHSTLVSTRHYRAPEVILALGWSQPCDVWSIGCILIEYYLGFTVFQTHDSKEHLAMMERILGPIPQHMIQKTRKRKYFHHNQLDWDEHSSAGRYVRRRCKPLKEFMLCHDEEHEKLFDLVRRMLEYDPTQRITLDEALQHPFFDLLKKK
# 3',5'-cyclic-AMP phosphodiesterase 4B (Homo sapiens), sequence (Q07343 whole entry, looked up): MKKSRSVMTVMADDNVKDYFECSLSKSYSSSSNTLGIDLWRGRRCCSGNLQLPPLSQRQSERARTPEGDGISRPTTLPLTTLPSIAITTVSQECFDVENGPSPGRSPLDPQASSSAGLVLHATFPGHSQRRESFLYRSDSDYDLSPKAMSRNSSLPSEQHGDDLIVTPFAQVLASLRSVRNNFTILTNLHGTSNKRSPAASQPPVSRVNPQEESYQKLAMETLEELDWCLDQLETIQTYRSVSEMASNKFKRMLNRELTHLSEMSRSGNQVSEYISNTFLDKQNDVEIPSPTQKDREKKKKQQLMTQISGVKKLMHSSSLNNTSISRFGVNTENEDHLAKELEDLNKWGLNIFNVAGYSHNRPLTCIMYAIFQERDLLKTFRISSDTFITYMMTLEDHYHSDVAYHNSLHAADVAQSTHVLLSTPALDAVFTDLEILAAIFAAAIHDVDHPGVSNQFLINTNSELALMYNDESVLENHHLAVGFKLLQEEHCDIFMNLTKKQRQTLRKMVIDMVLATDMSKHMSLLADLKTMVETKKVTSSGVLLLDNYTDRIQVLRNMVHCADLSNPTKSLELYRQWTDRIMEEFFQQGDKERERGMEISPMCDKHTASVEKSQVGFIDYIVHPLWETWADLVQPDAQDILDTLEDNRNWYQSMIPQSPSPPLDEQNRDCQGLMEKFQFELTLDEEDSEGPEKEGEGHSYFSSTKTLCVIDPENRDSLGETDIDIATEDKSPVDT
# Lysosomal acid glucosylceramidase (Homo sapiens), sequence (P04062 whole entry, looked up): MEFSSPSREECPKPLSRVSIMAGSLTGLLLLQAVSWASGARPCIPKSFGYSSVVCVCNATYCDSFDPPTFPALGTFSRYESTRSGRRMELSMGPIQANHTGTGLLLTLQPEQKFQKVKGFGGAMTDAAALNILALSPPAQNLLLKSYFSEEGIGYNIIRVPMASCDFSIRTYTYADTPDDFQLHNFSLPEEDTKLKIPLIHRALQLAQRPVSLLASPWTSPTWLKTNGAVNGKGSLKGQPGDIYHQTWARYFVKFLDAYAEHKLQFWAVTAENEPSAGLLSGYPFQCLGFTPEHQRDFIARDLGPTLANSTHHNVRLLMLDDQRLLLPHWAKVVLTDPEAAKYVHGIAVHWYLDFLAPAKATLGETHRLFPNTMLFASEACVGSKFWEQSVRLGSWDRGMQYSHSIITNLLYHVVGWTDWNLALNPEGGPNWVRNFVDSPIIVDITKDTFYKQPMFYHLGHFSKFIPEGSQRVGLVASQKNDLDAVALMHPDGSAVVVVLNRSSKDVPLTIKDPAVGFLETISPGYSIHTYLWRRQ
# Cytochrome P450 1A2 (Homo sapiens), sequence (P05177 whole entry, looked up): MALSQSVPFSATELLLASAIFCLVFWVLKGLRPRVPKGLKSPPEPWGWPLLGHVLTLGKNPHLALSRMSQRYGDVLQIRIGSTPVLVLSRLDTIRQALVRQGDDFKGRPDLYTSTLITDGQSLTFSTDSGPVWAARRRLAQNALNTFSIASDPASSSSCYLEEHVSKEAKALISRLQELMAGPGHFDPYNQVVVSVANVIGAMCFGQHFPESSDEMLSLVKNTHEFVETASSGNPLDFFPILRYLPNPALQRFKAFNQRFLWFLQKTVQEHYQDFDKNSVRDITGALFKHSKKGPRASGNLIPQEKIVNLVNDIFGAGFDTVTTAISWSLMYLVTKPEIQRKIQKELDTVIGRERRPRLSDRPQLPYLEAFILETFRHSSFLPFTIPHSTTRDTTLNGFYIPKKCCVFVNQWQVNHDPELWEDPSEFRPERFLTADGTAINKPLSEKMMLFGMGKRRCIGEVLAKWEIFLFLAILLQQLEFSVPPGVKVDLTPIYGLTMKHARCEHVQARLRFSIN
# Cytochrome P450 3A4 (Homo sapiens), sequence (P08684 whole entry, looked up): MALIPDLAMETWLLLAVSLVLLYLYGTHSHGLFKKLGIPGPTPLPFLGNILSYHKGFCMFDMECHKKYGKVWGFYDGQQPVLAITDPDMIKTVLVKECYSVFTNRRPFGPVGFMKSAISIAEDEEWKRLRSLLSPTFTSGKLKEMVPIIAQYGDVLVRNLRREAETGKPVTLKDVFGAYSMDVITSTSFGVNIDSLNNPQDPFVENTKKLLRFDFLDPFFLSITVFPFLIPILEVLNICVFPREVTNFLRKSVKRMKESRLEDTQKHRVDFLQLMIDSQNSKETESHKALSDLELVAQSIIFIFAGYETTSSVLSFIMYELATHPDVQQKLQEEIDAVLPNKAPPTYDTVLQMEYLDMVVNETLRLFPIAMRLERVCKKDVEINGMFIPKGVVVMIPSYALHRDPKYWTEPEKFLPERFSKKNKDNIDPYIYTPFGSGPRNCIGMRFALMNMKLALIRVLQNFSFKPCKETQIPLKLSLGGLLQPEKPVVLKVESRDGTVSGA
# Glucocorticoid receptor (Homo sapiens), sequence (P04150 whole entry, looked up, the tested form may be a part): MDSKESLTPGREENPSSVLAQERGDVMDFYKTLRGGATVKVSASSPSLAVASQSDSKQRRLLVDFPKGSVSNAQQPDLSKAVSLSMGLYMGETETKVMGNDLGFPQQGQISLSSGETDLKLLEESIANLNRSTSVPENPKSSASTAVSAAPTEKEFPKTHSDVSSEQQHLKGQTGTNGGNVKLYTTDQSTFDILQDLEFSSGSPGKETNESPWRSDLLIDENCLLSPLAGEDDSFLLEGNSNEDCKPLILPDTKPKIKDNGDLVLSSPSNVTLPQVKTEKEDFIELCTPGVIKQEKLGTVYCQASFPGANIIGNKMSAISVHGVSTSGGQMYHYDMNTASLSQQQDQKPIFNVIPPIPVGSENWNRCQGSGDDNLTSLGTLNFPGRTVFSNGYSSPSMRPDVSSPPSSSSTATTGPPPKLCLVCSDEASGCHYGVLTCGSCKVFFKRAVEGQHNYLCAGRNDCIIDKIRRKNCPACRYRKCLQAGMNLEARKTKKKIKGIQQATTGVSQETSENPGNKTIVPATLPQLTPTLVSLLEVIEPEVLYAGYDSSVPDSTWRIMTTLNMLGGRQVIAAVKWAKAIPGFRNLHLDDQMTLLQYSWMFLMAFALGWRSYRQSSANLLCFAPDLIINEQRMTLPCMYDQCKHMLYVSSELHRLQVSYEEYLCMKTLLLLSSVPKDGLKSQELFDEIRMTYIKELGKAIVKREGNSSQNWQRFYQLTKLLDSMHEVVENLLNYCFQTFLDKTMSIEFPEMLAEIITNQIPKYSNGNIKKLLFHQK
# Ubiquitin carboxyl-terminal hydrolase 1 (Homo sapiens), sequence (O94782 whole entry, looked up): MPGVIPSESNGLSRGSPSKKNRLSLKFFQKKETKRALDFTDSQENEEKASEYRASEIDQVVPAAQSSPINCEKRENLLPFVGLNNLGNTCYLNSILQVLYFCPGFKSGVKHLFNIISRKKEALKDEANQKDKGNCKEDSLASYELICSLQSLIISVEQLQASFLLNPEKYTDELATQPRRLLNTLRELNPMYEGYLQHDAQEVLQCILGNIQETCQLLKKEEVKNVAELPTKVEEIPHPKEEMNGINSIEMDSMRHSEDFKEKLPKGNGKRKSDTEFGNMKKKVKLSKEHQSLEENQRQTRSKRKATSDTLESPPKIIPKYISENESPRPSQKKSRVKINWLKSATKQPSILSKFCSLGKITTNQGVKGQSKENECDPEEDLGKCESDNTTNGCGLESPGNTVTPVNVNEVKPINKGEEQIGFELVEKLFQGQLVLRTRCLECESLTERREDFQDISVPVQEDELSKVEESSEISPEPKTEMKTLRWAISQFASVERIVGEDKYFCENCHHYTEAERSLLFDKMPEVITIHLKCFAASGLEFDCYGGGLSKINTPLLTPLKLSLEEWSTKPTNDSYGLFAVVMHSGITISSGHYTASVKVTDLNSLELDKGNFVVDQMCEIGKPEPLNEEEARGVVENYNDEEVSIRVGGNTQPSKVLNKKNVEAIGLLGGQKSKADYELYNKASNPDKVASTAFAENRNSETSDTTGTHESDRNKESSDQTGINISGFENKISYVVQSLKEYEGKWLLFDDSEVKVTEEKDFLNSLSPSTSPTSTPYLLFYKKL
# Cytochrome P450 2C9 (Homo sapiens), sequence (P11712 whole entry, looked up): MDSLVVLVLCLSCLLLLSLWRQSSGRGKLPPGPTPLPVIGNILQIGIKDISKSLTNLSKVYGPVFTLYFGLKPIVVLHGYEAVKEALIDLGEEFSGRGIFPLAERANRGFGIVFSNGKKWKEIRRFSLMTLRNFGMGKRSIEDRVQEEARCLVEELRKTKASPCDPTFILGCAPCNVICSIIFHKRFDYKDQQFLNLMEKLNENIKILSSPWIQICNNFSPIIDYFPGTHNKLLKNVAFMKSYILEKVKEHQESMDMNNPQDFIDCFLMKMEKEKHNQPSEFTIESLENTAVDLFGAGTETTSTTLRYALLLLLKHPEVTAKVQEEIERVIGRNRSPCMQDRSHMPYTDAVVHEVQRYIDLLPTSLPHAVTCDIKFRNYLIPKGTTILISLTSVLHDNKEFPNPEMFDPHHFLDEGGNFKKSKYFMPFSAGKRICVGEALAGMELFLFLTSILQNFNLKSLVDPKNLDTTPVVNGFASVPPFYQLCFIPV
Compound,Potency [1] [µM],"activity change, negative = inhibition [2] [%]",Potency [3],"activity, negative = inhibition [4] [%]",Potency [5] [µM],Potency [6] [µM],Potency [7],Potency [8],Potency [9],Potency [10],Potency [11],Potency [12],Potency [13],outcome [14],"activity change, negative = inhibition [15] [%]",Potency [16],Potency [17]
FC(F)(F)c1ccccc1-c1cncnc1NCc1cccs1,> 11.4,10.5,20 µM (active),-1.4,> 46,> 46,inactive,0.251 µM (active),inactive,inactive,inactive,inactive,inactive,inactive,–,–,–
COc1cccc(Cn2c(=O)cnc3cnc(OC)nc32)c1,> 11.4,17.7,12.6 µM (active),–,> 9.22,> 46,inactive,–,inactive,inactive,inactive,inactive,inactive,inactive,20,inactive,–
O=c1c(-c2cccc(Cl)c2)nc2cncnc2n1Cc1ccccc1,> 11.4,-3.36,1 µM (active),–,> 9.22,> 46,inactive,–,–,inactive,inactive,inactive,inactive,inactive,-0.741,–,1.26 µM (active)
CCNc1ncc2nc(-c3ccc(F)cc3)c(=O)n(C[C@H]3CCCO3)c2n1,> 11.4,-0.226,1.26 µM (active),–,> 9.22,> 46,inactive,–,–,inactive,inactive,inactive,inactive,inactive,12.6,–,–
COc1cccc(Cn2c(=O)c(-c3cccs3)nc3cnc(OCc4ccccc4)nc32)c1,> 11.4,27.9,1.58 µM (active),–,> 9.22,> 46,inactive,–,inactive,inactive,inactive,inactive,inactive,inactive,3.84,inactive,–
COc1ncc2nc(-c3cccs3)c(=O)n(Cc3ccc(F)cc3)c2n1,> 11.4,22.6,3.16 µM (active),–,> 9.22,> 46,inactive,3.16 µM (active),inactive,inactive,inactive,inactive,inactive,inactive,8.73,inactive,–
